Assay results published in PubChem BioAssay AID488965 (Broad Institute, 2010).
“And” between values parts separate entries of the source, which are not always exact repeats. Equal entries are not always repeated. About 210 (0.062%) of roughly 340,000 compounds were called active. Only a selection was taken, and actives are over-represented in it overall. Values without a mark were called inactive. Rule as the data show it: active = inhibition above about 30% (passing the limit was not always enough); inconclusive = no clear call, values can overlap the other calls.

test system: PvdQ acylase [Pseudomonas aeruginosa LESB58]; test: P. aeruginosa PvdQ acylase inhibitors, primary screen, biochemical, fluorescence, plate reader and imaging, single point (AID 488965); conditions: purified PvdQ acylase, at 10 µM, active compounds read high;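 also: 0% = vehicle neutral wells and 100% = reference inhibitor wells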

Compound	inhibition
CCOC(=O)N1CCN(Cc2nc3ccc([N+](=O)[O-])cc3c(=O)n2-c2cccc(OC)c2)CC1	-6.54%
COc1ccc(Cn2cc(CN3CCS(=O)(=O)N(Cc4ccc(-c5cccc(Cl)c5)cc4)C(C)C3=O)nn2)cc1 (centres undefined)	6.04%
O=C(c1ccccc1)c1ccc2nc(N3CCCCC3)c3nncn3c2c1	-14.2%
CCOC(=O)C(NC(=O)CC(C)C)(Nc1sc2c(c1C(N)=O)CCCC2)C(F)(F)F (centres undefined)	-4.91%
Cc1nnc(SCC(=O)N(C(C)C)C(C)C)nc1C	-17%
O=C(Nc1ccccc1C(=O)N1CCOCC1)c1ccc(CSc2ccccc2)cc1	-11.3%
CN1CCN(Cc2c(C(=O)N3CCc4ccccc4C3)nc3ccc(Cl)cn23)CC1	9.88%
COc1ccc(NC(=O)C2CCC(CNC(=O)[C@@H]3Cc4ccccc4CN3)CC2)cc1 (some centres undefined)	-2.14%
Cc1cc(NC(=O)Nc2ccccc2[N+](=O)[O-])no1	62.7% (active)
COc1ccccc1CN1CCCC(N2CCN(c3ccc(F)cc3)CC2)C1 (centres undefined)	-5.39%
Cc1ccc(CN2CC(C(=O)N3CCN(S(=O)(=O)c4ccccc4)CC3)CC2=O)cc1 (centres undefined)	-11.4%
CC(=O)Nc1ccc(C(=O)OCC(=O)Nc2ccc([N+](=O)[O-])cc2C(F)(F)F)cc1	-15.1%
CCOC(=O)C1CCCN(C(=O)C2CCN(c3nnc(-n4cccc4)s3)CC2)C1 (centres undefined)	-9.35%
COc1cccc(C2=CC(=O)C[C@H](c3ccc(F)cc3)C2)c1OC	-13.7%
CCN(CC)c1ccc(NC(=O)c2ccc(Cl)nc2)cc1	-15.1%
O=C(Nn1cnc2ccccc2c1=O)c1ccc([N+](=O)[O-])cc1Cl	-2.92%
O=C(NCCc1ccccc1)C1CC1	11.7%
Cc1c(C(=O)NCCN2CCOCC2)sc2nc(-c3ccc(F)cc3)cn12	-12.4%
COc1cccc(C2=CC(=O)C[C@H](c3ccc(OC)c(OC)c3)C2)c1	-0.585%
Cc1ccc2nc(SCC(=O)N3CCN(c4ccccc4)CC3)nc(=O)n2c1	-4.06%
Cc1cc(Nc2ccc(Br)cc2F)n2ncnc2n1	-0.336%
CCOc1cc(/C=C2\SC(N3CCCC(C)C3)=NC2=O)ccc1O (centres undefined)	-6.66%

Compound	inhibition
Cc1ccc(N2CC(C(=O)Nc3cc(Cl)ccc3-n3cncn3)CC2=O)cc1 (centres undefined)	-12.4%
CCSc1nc2sc3c(c2c(=O)n1-c1ccc(C)cc1)CCN(C)C3	-19.4%
Cc1ccc(-c2csc(N3CCN(c4cc5c(cc4Cl)nc(-c4ccncc4)n5CCOCCO)CC3)n2)cc1	2.95%
COc1ccccc1C(=O)N(Cc1ccc(C)o1)C1CCS(=O)(=O)C1 (centres undefined)	-16.8%
CCOc1cc(C(=O)N(Cc2ccccc2)c2ccc(C)cc2)ccc1OCC(=O)N1CCOCC1	-12.7%
COc1ccc(OCC(=O)NN2Cc3ccccc3C2=N)cc1	7.9%
O=C(NCc1cccnc1)c1cnc2ccccc2n1	-7.28%
Cc1nc2nc(C)c(CCC(=O)N3CCN(c4ccccc4)CC3)c(C)n2n1	-9.01%
COc1ccc(N(CC(=O)NCC2CCCO2)C(=O)CCC(=O)Nc2nccs2)c(OC)c1 (centres undefined)	0.881%
CCOC(=O)C1CCN(C(=O)COc2cccc3ccccc23)CC1	-22%
O=C(NCc1ccco1)/C(=C/c1cccc([N+](=O)[O-])c1)NC(=O)c1ccco1	5.34%
O=C(Nc1ccc(Cl)cc1)c1cccc(OC(=S)N2CCOCC2)c1	-4.62%
O=C(CN(c1ccccc1)S(=O)(=O)c1ccc(Cl)cc1)Nc1ccccc1C(=O)N1CCCC1	-7.63%
CC(C)=NN1C(=O)c2ccccc2NC1(C)C	-15.2%
COc1ccc(C(=O)NC2CCN(C(=O)Nc3ccc(F)cc3)CC2)cc1	-6.33%
COc1ccc(C(O)(C2CCCCC2)C(CN2CCCC2)c2ccccc2)cc1 (centres undefined)	-13.6%
COc1ccc(Cn2c(-c3ccc(Cl)cc3)c[n+]3ccccc23)cc1	-9.83%
CCCCNC(=O)N1CCN(S(C)(=O)=O)CC1	-13.6%
NS(=O)(=O)c1ccc(CCNC(=O)CN2C(=O)c3ccccc3S2(=O)=O)cc1	0.254%
Cc1ccc(C(=O)COC(=O)c2cccc(N3C(=O)c4c(C)nc5ccccc5c4C3=O)c2)cc1C	-0.235% and -7.76%
Cc1cc(C)c2c(NC(=O)C3CC3)nn(C)c2n1	3.4%
COc1cc([C@H](Cc2ccccc2)NC(C)=O)oc(=O)c1	-11.2%

Compound	inhibition
Cn1cccc1C(C#N)c1ccccc1C#N (centres undefined)	56.5% (active)
Cn1nccc1C(=O)N1CCCC(C(=O)c2ccc(Oc3ccccc3)cc2)C1 (centres undefined)	-15.6%
CO/N=C/c1cn(-c2ccc(Cl)cc2)nn1	49% (active)
CCCCCCNS(=O)(=O)c1ccccc1Br	-11.4%
CCc1ccc(NC(=O)CN2CCC(C(=O)c3ccc(OC)cc3)CC2)cc1	-11.8%
CCc1ccc(NC(=O)N2CCc3ccccc3C2)cc1	-0.823%
COc1ccc(-c2ocnc2C(=O)Nc2ccc3c(c2)CCC3)cc1	0.782%
COc1ccc(CNS(=O)(=O)c2ccc(NC(=O)N3CCCCC3)cc2)cc1	1.88%
CCC1([N+](=O)[O-])COC(c2ccc(C)cc2)OC1 (centres undefined)	-3.75%
CN1C(C(=O)NCc2ccco2)CC2Cn3c(nc4ccccc43)C21 (centres undefined)	-1.69%
CC(C)(CSc1nncn1/N=C/c1ccco1)NS(=O)(=O)c1ccc(Cl)cc1	-10%
CN1CCN(CC(O)COCc2ccc3c(c2)OCO3)CC1 (centres undefined)	13.9%
Cc1c(NC(=O)c2c([N+](=O)[O-])cnn2C)c(=O)n(-c2ccccc2)n1C	-9.74%
COc1ccc(-c2nnc(-c3ccc4ccccc4c3)o2)cc1	-12.7%
Cc1nnc(SC(C)C(=O)Nc2ccc(S(=O)(=O)NC3CCCCC3)cc2)s1 (centres undefined)	7.56%
C/C(Cc1ccccc1)=N\NC(=O)CNC(=O)c1cccc(Br)c1	2.03%
CCOC(=O)C1(Cc2ccc(O)cc2)NC(c2ccccc2F)C2C(=O)N(C)C(=O)C21 (centres undefined)	-8.27%
Cc1ccccc1N1CC(C(=O)Nc2ccc(S(=O)(=O)N3CCCC3)cc2)CC1=O (centres undefined)	-17.2%
OC(CNCC1CCCO1)Cn1c2ccc(Br)cc2c2cc(Br)ccc21 (centres undefined)	-10.5%
CCCCNC(=O)N1CCCC(N(C)CCc2ccc(OC)c(OC)c2)C1 (centres undefined)	-14.5%
